For this experiment, the target named is ATP-dependent translocase ABCB1 (Homo sapiens) (UniProt P08183). Put plainly: qHTS for characterization and localization of zebrafish homologs of the human ABCB1 multidrug transporter: P-gp overexpressing MDR-19 cells. The conditions noted are these: MDR-19 cells overexpressing P-gp, CellTiter-Glo luminescence viability, 72 h; series mostly up to 15.2 µM. The source says:
The zebrafish has emerged as a potential model to study the blood-brain barrier (BBB) given its similarities with mammalian systems. However, little information has been available with regard to homologous ATP-binding cassette transporters expressed at the zebrafish BBB. Two transporters that are highly expressed at the human BBB are P-glycoprotein (P-gp, encoded by the ABCB1 gene) and ABCG2 (encoded by the ABCG2 gene). In this study, we focus on characterization of P-gp homologs in the zebrafish, which has two genes that are homologous to human ABCB1 - abcb4 and abcb5. We generated stably-transfected cell lines to determine their substrate specificities. […] Zebrafish abcb4 also colocalized with claudin 5 expression in brain endothelial cells.
A high-throughput screen was performed as previously described on empty vector transfected cells, P-gp-overexpressing MDR-19 cells and cells transfected with full-length zebrafish abcb4 (ZF Abcb4) or abcb5 (ZF Abcb5). Briefly, cells were plated into 1536-well plates at a density of 500 cells/well in 5 uL media. […] CellTiter-Glo reagent (Promega) was dispensed into the wells, incubated for 5 min and luminescence was read on a ViewLux instrument (Perkin-Elmer). […]

Inconclusive results are not listed. Entries that show only a call come without a potency. The source made the active and inactive calls. Calls follow the shape of the dose curve; as a rule, active = well fitted inhibition curve with a large enough effect; inconclusive = small, poorly fitted or top-dose-only effect; inactive = flat fitted curve, though single readings scatter. *1 amine or outer side, *2 acyl side, *3 side chain or, on linkers, in order; H or OH if unused. Where a SMILES comes first, the peptide text is derived from it. [ ]: non-standard residue; d: D form. X1 = O=C([C@@H](CC(O)CCl)O[*:1])[*:2]; aIle = CC[C@@H](C)[C@H](N)C(=O)O; NMeV = CN[C@H](C(=O)O)C(C)C; NMeA = CN[C@@H](C)C(=O)O; βAla = NCCC(=O)O

Chain of ATP-dependent translocase ABCB1 (Homo sapiens) (P08183 whole entry, looked up): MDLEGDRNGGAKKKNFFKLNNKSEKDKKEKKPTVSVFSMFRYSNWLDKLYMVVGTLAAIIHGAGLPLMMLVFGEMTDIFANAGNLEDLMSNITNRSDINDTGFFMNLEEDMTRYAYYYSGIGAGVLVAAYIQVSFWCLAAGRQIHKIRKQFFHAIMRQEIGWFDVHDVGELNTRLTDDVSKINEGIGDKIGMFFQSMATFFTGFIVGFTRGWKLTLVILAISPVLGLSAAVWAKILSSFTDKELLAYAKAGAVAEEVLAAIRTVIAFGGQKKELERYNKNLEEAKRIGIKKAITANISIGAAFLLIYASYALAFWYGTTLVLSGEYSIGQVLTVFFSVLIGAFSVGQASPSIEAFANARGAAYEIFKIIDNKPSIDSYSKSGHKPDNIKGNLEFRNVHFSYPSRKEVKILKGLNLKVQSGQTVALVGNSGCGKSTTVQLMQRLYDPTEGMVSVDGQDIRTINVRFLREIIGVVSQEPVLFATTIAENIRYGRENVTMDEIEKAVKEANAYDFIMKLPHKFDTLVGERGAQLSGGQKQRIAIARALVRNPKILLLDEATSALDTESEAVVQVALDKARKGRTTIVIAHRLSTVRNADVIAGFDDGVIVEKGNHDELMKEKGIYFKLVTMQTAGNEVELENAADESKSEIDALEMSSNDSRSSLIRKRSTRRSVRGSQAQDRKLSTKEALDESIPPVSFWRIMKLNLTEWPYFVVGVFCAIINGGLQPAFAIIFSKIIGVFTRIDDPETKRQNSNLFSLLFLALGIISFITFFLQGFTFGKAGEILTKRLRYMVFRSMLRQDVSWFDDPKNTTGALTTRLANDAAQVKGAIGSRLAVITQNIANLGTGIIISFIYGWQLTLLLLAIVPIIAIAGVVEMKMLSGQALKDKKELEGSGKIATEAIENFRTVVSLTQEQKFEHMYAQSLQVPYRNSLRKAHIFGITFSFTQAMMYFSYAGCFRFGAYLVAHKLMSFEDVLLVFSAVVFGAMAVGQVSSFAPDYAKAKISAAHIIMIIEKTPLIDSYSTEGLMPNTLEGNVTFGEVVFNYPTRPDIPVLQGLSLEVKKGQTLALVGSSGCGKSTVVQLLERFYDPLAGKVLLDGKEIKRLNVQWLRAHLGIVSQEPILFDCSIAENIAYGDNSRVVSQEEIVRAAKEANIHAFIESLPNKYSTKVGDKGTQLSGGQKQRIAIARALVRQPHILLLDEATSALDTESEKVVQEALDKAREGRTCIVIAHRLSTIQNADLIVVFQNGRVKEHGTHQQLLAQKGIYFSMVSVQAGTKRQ

Take `CC[C@@H](C)[C@@H]1NC(=O)[C@@H]2CCCN2C(=O)[C@@H](CC(O)CCl)OC(=O)CCNC(=O)[C@H](C)N(C)C(=O)[C@H](C(C)C)N(C)C1=O` (some centres not stated) (cyclo([NMeA][βAla][X1]P[aIle][NMeV])): the Potency result is “inactive”.
Take `C[C@@H]1[C@@H](CC(C[C@H]2O[C@@H]3O[C@]4(C)CC[C@@H]5[C@H](C)CC[C@@H]([C@H]2C)[C@@]35OO4)C[S+](=O)([O-])c2ccc(COC(=O)N(C)C)cc2)O[C@@H]2O[C@]3(C)CC[C@H]4[C@H](C)CC[C@@H]1[C@@]24OO3` (some centres not stated): the Potency is 1320 nM (active).

For the origin of these results see PubChem BioAssay AID1508636 (National Center for Advancing Translational Sciences (NCATS), 2021).
